Test [1] in a line: qHTS profiling of the MIPE4 collection as inhibitors of Plasmodium falciparum (3D7) proliferation (AID 743344).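 Further: scaled between DMSO vehicle wells and 0.29 µM artemisinin as full inhibition.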 Particulars: P. falciparum 3D7 in erythrocytes, SYBR Green DNA fluorescence, 72 h; at 28.5 µM unless noted. A digest of the protocol: (§1)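 Erythrocytes infected with P. falciparum (0.3% parasitemia, 2.5% hematocrit) incubated with compounds 72 h at 37 C, 5% CO2. Lysis with saponin/Triton buffer containing SYBR Green I, overnight at room temperature in the dark; DNA fluorescence (485/535 nm) normalised to 0.29 uM artemisinin and DMSO.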

Test [2] can be described thus: qHTS profiling of the MIPE4 collection as inhibitors of Plasmodium falciparum (DD2) proliferation (AID 743345). To be noted: P. falciparum Dd2 in erythrocytes, SYBR Green DNA, 72 h; at 28.5 µM unless noted. In a few lines:
as §1

Test [3] is described as follows: qHTS profiling of the MIPE4 collection as inhibitors of Plasmodium falciparum (DD2) proliferation (Rep 2) (AID 743346). To be noted: P. falciparum Dd2 in erythrocytes, SYBR Green DNA, 72 h; at 28.5 µM unless noted. In a few lines:
as §1

Test [4] can be described thus: qHTS profiling of the MIPE4 collection as inhibitors of Plasmodium falciparum (HB3) proliferation (AID 743347).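 Further: plate controls were DMSO vehicle wells for no effect and artemisinin wells for full effect.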 To be noted: P. falciparum HB3 in erythrocytes, SYBR Green DNA, 72 h; at 28.5 µM unless noted. In a few lines: as §1
Test [5] in a line: High-throughput drug toxicity screening in the BPDCN cell line Gen2.2 (AID 1224824).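 Further: cells exposed to compounds for 48 h before reading.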 Particulars: Gen2.2 BPDCN cells; at 45.8 µM (top of the series) unless noted. In a few lines: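 Gen2.2 cells, 500 per well in phenol red-free RPMI with 10% FBS, exposed to compounds 48 h at 37 C, 5% CO2; viability by CellTiter-Glo luminescence. Percent activity scaled to DMSO (100%) and 9.2 uM bortezomib final (0%).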

Test [6] can be described thus: High-throughput drug toxicity screening in the BPDCN cell line Cal-1 (AID 1224825). To be noted: Cal-1 BPDCN cell viability, qHTS; at 45.8 µM (top of the series) unless noted. In a few lines: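 Exponentially growing Cal-1 cells, 500 per well in phenol red-free RPMI with 10% FBS, were exposed to compounds for 48 h at 37 °C, 5% CO2. Viability was read by CellTiter-Glo luminescence and normalised to DMSO (100%) and 9.2 uM bortezomib (0%).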

A short description of test [7]: qHTS assay for measurement of the activity of small molecule inhibitors on Zika virus induced Caspase-3 activity in human astrocytoma cells (AID 1224859; active means well fitted curve in the direction sought with a large enough effect; an effect the other way counts as inactive or inconclusive;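 further: plate controls were ZIKV-infected untreated cells for no effect and uninfected cells for full effect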). In a few lines:
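Luminescent caspase-3/7 read-out (30 min reagent, room temperature) in human SNB-19 cells infected 6 h with ZIKV (2 FFU/cell) after 1 h compound pre-incubation; Data were normalised to uninfected and infected wells.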

Test [8] can be described thus: qHTS Screen of the MIPE 4.0 Collection Against Ewings Sarcoma (RDES) (AID 1259252; active means well fitted curve in the direction sought with a large enough effect; an effect the other way counts as inactive or inconclusive; further: nearly all actives have a fitted effect of over 35% in size; further: potency means the concentration at half of the fitted maximal effect). In a few lines:
(§2)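 Measured: ATP luminescence (CellTiter-Glo) 10 min after reagent addition, following 48 h drug treatment. Relative luciferase units converted to percent activity, with no-cell wells as full and DMSO wells as zero inhibition.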

Test [9] can be described thus: qHTS Screen of the MIPE 4.0 Collection Against Ewings Sarcoma (TC71) (AID 1259253; active means well fitted curve in the direction sought with a large enough effect; an effect the other way counts as inactive or inconclusive; further: nearly all actives have a fitted effect of over 40% in size; further: potency means the concentration at half of the fitted maximal effect). A digest of the protocol: as §2
Test [10] in a line: qHTS Screen of the MIPE 4.0 Collection Against Ewings Sarcoma (EW8) (AID 1259255; active means well fitted curve in the direction sought with a large enough effect; an effect the other way counts as inactive or inconclusive; further: nearly all actives have a fitted effect of over 35% in size; further: potency means the concentration at half of the fitted maximal effect;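 on viability: 100% = DMSO-treated cells and 0% = medium-only wells without cells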). A digest of the protocol:
as §2

The nature of test [11]: qHTS assay for measurement of the activity of small molecule inhibitors on Zika virus induced Caspase-3 activity in human iPSC derived neural progenitor cells (hNPCs) (AID 1224857; active means well fitted curve in the direction sought with a large enough effect; an effect the other way counts as inactive or inconclusive; further: % of control where 0% means no effect; nearly all actives have a fitted effect of over 65% in size). A digest of the protocol: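 Percent inhibition of virus-induced caspase-3/7 luminescence (Caspase-Glo), scaled between uninfected cells and Zika-infected cells. hNPCs received compound 1 hr before ZIKV at 2 FFU/cell, with 6 hours infection at 37 C.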

Test [12] is described as follows: qHTS profiling for inhibitors of Plasmodium falciparum (3D7) proliferation (AID 743322).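 Further: infected erythrocytes exposed to compound for 72 h before lysis; 100% = DMSO vehicle wells and 0% = 0.29 µM artemisinin.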 Particulars: P. falciparum 3D7 proliferation; at 28.7 µM (top of the series). In a few lines:
as §1

A short description of test [13]: qHTS profiling for inhibitors of Plasmodium falciparum (DD2) proliferation (AID 743323). To be noted: lower = more inhibition; at 28.7 µM (top of the series). In a few lines: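 SYBR Green fluorescence (ex 485, em 535 nm) of lysed cultures gives parasite DNA content; wells normalized to artemisinin (0.29 uM) and DMSO controls. Infected red cells: 0.3% parasitemia, 2.5% hematocrit, 72 h, 37 C.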

Test [14] in a line: qHTS profiling for inhibitors of Plasmodium falciparum (HB3) proliferation (AID 743324; active means well fitted curve in the direction sought with a large enough effect; an effect the other way counts as inactive or inconclusive;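 further: 100% = DMSO vehicle wells and 0% = artemisinin-treated control wells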). To be noted: Plasmodium falciparum HB3 blood-stage proliferation; at 28.7 µM (top of the series). In a few lines:
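P. falciparum HB3 grown in erythrocytes (0.3% parasitemia, 2.5% hematocrit final) with compound for 72 h at 37 C, 5% CO2. Parasite DNA detected by SYBR Green after saponin/triton lysis overnight; normalized to 0.29 uM artemisinin and DMSO.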

Values joined by “and” are separate entries in the source; they are usually repeats but may differ in a detail not shown here. Equal values may be shown once. Records with an inconclusive call do not appear. Active and inactive are the calls of the source. Unless noted, how the calls were made is not given here.

`CO[C@H]1C(=O)[C@]2(C)[C@@H](OC)C[C@H]3OC[C@@]3(OC(C)=O)[C@H]2[C@H](OC(=O)c2ccccc2)[C@]2(O)C[C@H](OC(=O)[C@H](O)[C@@H](NC(=O)OC(C)(C)C)c3ccccc3)C(C)=C1C2(C)C` displayed a parasite growth, % of DMSO control in [1] of 4.99%. Moreover, in [2], the parasite growth remaining, % of DMSO control (lower = more inhibition) stood at 13.7%. Moreover, the parasite growth, % of control (lower = inhibition) in test [3] is 21.2%. Further, in [4], the growth, % of control was 3.01%. The cell viability, % of control (lower = more cytotoxic) in test [5] came out at 28.9%. Also, in test [6], the viability (% of control) turned out to be 13%. The Potency result in test [7], in test [8], in test [9] and in [10] was “inactive” in each case.

`C[N+](C)(C)CC(=O)O`: the parasite growth, % of DMSO control in test [1] was 86.7%. For the same compound, the parasite growth remaining, % of DMSO control (lower = more inhibition) in test [2] is 96.1%. The same compound displayed a growth, % of control in [4] of 85.2%. Moreover, in [5], the cell viability, % of control (lower = more cytotoxic) was 178%. Moreover, the viability (% of control) in test [6] was determined as 114%. Also, the Potency result in [7], in [8], in test [9] and in [10] was “inactive” each time.

As to `O=C(Nc1ccccc1Br)N[C@@H]1CCN(c2ccc(C(F)(F)F)cn2)C1`, the parasite growth, % of DMSO control in [1] came out at 73.6%. The parasite growth remaining, % of DMSO control (lower = more inhibition) in test [2] came out at 96.2%. Also, the growth, % of control in test [4] was determined as 71.2%. Moreover, the cell viability, % of control (lower = more cytotoxic) in test [5] came out at 266%. In addition, the viability (% of control) in test [6] was found to be 101%. The Potency result in [11] is “inactive”.

Compound `NS(=O)(=O)c1cccc2c1C(=O)c1cccc(O)c1C2=O` showed a parasite growth, % of DMSO control in test [1] of 4.48%. In test [2], the parasite growth remaining, % of DMSO control (lower = more inhibition) was 6.12%. For the same compound, the parasite growth, % of control (lower = inhibition) in test [3] was determined as 4.4%. Further, the growth, % of control in test [4] is 2.61%. For the same compound, the cell viability, % of control (lower = more cytotoxic) in test [5] is 5.1%. Further, in test [6], the viability (% of control) worked out at 3.92%. Besides, the Potency result in test [7] was “inactive”. Further, the Potency in [8] is 18.7 µM (active); in test [9] it was 18.7 µM (active); in [10], 11.8 µM (active).

Regarding `COc1ccc(C2Sc3ccccc3N(CCN(C)C)C(=O)C2OC(C)=O)cc1` (stereo not given), in [1], the parasite growth, % of DMSO control was 68.8% and 96.6%. The parasite growth remaining, % of DMSO control (lower = more inhibition) in test [2] was 81% and 97.9%. In addition, the parasite growth, % of control (lower = inhibition) in [3] was 33.4% and 89.9%. In addition, the growth, % of control in test [4] was 60.2% and 101%. The cell viability, % of control (lower = more cytotoxic) in test [5] was determined as 150%. In addition, the viability (% of control) in test [6] came to 90%. The Potency result in [7], in test [9] and in test [10] was “inactive” in each case. For the same compound, the Potency in test [8] is 18.7 µM (active).

Take `NC(=O)[C@@H](CCC(F)(F)F)N(Cc1ccc(-c2ncon2)cc1F)S(=O)(=O)c1ccc(Cl)cc1`: in [1], the parasite growth, % of DMSO control amounted to 50.8%. Further, the parasite growth remaining, % of DMSO control (lower = more inhibition) in [2] came out at 88.9%. Moreover, in test [3], the parasite growth, % of control (lower = inhibition) turned out to be 54.6%. This compound gave a growth, % of control in [4] of 73.5%. Moreover, the cell viability, % of control (lower = more cytotoxic) in [5] stood at 127%. Further, the viability (% of control) in test [6] worked out at 93.2%. For the same compound, the Potency entry in [7] is “inactive”. Further, in test [9], the Potency is 18.7 µM (active).

In the case of `Cc1nc(N)sc1-c1ccnc(Nc2ccc(N3CCOCC3)cc2)n1`, in test [12], the remaining parasite growth % (stronger effect = lower value) amounted to 2.54%. The compound further showed an activity, percent of control in [13] of 7.68%. Also, in test [14], the remaining proliferation (% of control), lower = more inhibition worked out at 10.5%. Besides, the parasite growth, % of DMSO control in test [1] was determined as 6.44%. Further, the parasite growth remaining, % of DMSO control (lower = more inhibition) in test [2] was 9.15%. This compound also returned a growth, % of control in test [4] of 5.5%. Moreover, the cell viability, % of control (lower = more cytotoxic) in test [5] was 33.6%. Also, the viability (% of control) in test [6] amounted to 6.5%. In addition, the Potency entry in test [7] is “inactive”. In addition, the Potency is 18.7 µM (active) in test [8], 14.8 µM (active) in [9] and 0.833 µM (active) in test [10].

Compound `Cc1ccc([C@@H]2O[C@H](CO)[C@@H](O)[C@H](O)[C@@H]2O)cc1Cc1ccc(-c2ccc(F)cc2)s1` had a parasite growth, % of DMSO control in [1] of 134%. Moreover, the parasite growth remaining, % of DMSO control (lower = more inhibition) in test [2] was 118%. For the same compound, the parasite growth, % of control (lower = inhibition) in test [3] worked out at 75.3%. The same compound gave a growth, % of control in test [4] of 310%. In addition, in [5], the cell viability, % of control (lower = more cytotoxic) was 126%. Further, the viability (% of control) in test [6] was determined as 48.1%. In addition, in test [11], the Potency result was “inactive”.

`CCOC(=O)O[C@]1(C(=O)OCCl)CC[C@@H]2[C@H]3CCC4=CC(=O)C=C[C@]4(C)[C@@H]3[C@@H](O)C[C@@]21C` had a parasite growth, % of DMSO control in [1] of 48.2%. Further, the parasite growth remaining, % of DMSO control (lower = more inhibition) in test [2] was 86.4%. The compound further yielded a parasite growth, % of control (lower = inhibition) in test [3] of 44.6%. For the same compound, in test [4], the growth, % of control was found to be 68.7%. In addition, in [5], the cell viability, % of control (lower = more cytotoxic) was found to be 84.3%. Also, in test [6], the viability (% of control) turned out to be 77.6%. Further, the Potency result in test [7] and in [9] was “inactive” each time.

The record behind these values is PubChem BioAssay (NCATS).
